Screens as filed in PubChem BioAssay.
CHX counter – Cycloheximide Counterscreen for Small Molecule Inhibitors of Shiga Toxin. cell reporter, cycloheximide protein synthesis inhibition counterscreen. max response, %. 300,000 tested, 12% active. AID 2314, 2010; in the data active means max response mostly above about 13%, no sharp cut-off; inactive means mostly below about 14%; further: read at 38.3 µM for the half of the compounds with a filed dose
Shiga inhibitor – A qHTS for Small Molecule Inhibitors of Shiga Toxin; Vero cells, Shiga toxin protein synthesis inhibition reporter; inhibition, % at 38.7 µM; 290,000 tested, 9.2% active; AID 2315, 2010; in the data active means inhibition mostly above about 28%, no sharp cut-off; inactive means mostly below about 43%
Pf growth 96h – Primary qHTS for delayed death inhibitors of the malarial parasite plastid, 96 hour incubation; P. falciparum luciferase reporter growth, 96 h; Potency, µM (series often up to 28.7 µM), usual class: inhibitors; 320,000 tested, 6.9% active; AID 504834, 2011; active means well fitted inhibition curve with a large enough effect; inconclusive means small, poorly fitted or top-dose-only effect, or another doubt; inactive means no such curve, though single readings can be large or run the other way
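Cell-based qHTS: luciferase-tagged P. falciparum in erythrocytes (2% hematocrit, 0.05% parasitemia final) incubated with compounds for 96 hours, 37 C, 5% CO2; luciferase detection reagent then added and luminescence measured.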
NS1 function inh – qHTS Assay for Inhibitors of Influenza NS1 Protein Function | 270,000 tested, 0.4% active | AID 2326, 2010 | Potency, µM (highest dose often 46.1 µM); further: actives are rising curves; nearly all actives have a fitted effect of over 50% in size
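Compounds were scored for reversing the slow growth caused by influenza A NS1 in S. cerevisiae, measured by optical density at 600 nm. Assay medium contained 2% galactose at pH 6.0; NS1-free yeast of the same strain were the positive control.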
Pf growth 48h – Primary qHTS for delayed death inhibitors of the malarial parasite plastid, 48 hour incubation; P. falciparum luciferase growth in erythrocytes, 48 h; Potency, µM (highest dose often 28.7 µM), usual class: inhibitors; 310,000 tested, 5.9% active; AID 504832, 2011; active means well fitted inhibition curve with a large enough effect; inconclusive means small, poorly fitted or top-dose-only effect, or another doubt; inactive means no such curve, though single readings can be large or run the other way
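Luminescence readout; reporter = integrated firefly luciferase in P. falciparum. RBC culture at 2% hematocrit, 0.1% parasitemia final, 37 C/5% CO2; decreased signal taken as growth inhibition.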
SARS PLP yeast – qHTS of Yeast-based Assay for SARS-CoV PLP. 330,000 tested, 0.19% active. Potency, µM (top dose mostly 32.9 µM), usual class: activators. S. cerevisiae expressing SARS-CoV PLpro, growth rescue; further: nearly all actives have a fitted effect of over 55% in size
Numbers stand for hits; i = inactive; ? = inconclusive; nt = no result given; [ ] = another dose, or the depositor's remark. This is a sample that favours compounds with a hit; in the whole collection about 21% have one here. Unless noted, the call rests on the fitted dose curve.

SMILES	CHX counter	Shiga inhibitor	Pf growth 96h	NS1 function inh	Pf growth 48h	SARS PLP yeast
COc1ccccc1C(CNC(=O)c1cccc(S(=O)(=O)Nc2ccc(C)cc2)c1)N(C)C (stereo not given)	i	i	?	i	?	i
COc1ccccc1C(=O)Nc1ccccc1N1CCN(C(=O)c2ccc(Cl)cc2)CC1	i	i	?	i	8.3µM	nt
NS(=O)(=O)c1ccc(Nc2ccc([N+](=O)[O-])c3nonc23)cc1	i	i	9.3µM	i	?	i
COc1ccc(OCC(=O)NCCCN2CCOCC2)cc1	i	i	i	i	i	i
CCn1c(CC(=O)Nc2ccc(F)cc2)nnc1SCC(=O)N1CCOCC1	i	i	i	i	i	i
O=C(O)c1ccc(NCc2ccc(Br)cc2)cc1	i	i	i	i	i	i
Cc1occc1C(=O)Nc1ccc2c(c1)OCO2	37.1	78.2	nt	i	i	i
Cc1ccc(-c2nnc(-c3cccs3)o2)cc1	31	72	i	i	i	i
CN(C)CCNC(=O)COc1cccc(Cl)c1	i	i	?	i	i	i
Cn1c(SCc2ccc3c(c2)OCO3)nnc1-c1ccccc1	15.5	21.9	i	i	i	i
O=C(Nc1ccc(Br)cc1)c1cc(-c2ccc3c(c2)OCO3)on1	13.3	i	?	i	i	i
CCC(=O)Nc1nnc(-c2cccs2)s1	i	i	i	i	i	i
Cc1ccc(C)c(NC(=O)CN(C)C(=O)c2ccc(-c3cccc(C(F)(F)F)c3)o2)c1	nt	nt	1.31µM	nt	1.85µM	i
CN(C(=O)COC(=O)/C=C/c1cn(-c2ccccc2)nc1-c1ccc2c(c1)OCCO2)C1CCS(=O)(=O)C1 (stereo not given)	i	i	12µM	nt	?	i
COC(=O)c1c(C)oc(C)c1S(=O)(=O)N1CCCC1	i	i	i	i	i	i
COCCNC(=O)C(c1ccc(C)o1)N(C(=O)c1snc(C(N)=O)c1N)c1ccc(C)cc1 (stereo not given)	i	i	nt	i	?	i
COc1ccc(CN2C3CCCC2CC(NC(=O)Nc2cccc(C)c2)C3)cc1 (stereo not given)	i	i	i	i	7.38µM	i
N=c1scc(-c2ccccc2)n1/N=C/c1ccco1	46	72	?	i	i	i
COC(=O)c1cc(NC(=O)Cc2ccccc2[N+](=O)[O-])cc(C(=O)OC)c1	i	i	i	i	?	i
CC(C)(C)c1ccc(S(=O)(=O)N2CCN(c3ccccn3)CC2)cc1	i	i	i	i	i	i
CN(C(=O)c1cccc(NC(=O)Cc2cccc([N+](=O)[O-])c2)c1)C1CC1	nt	nt	nt	nt	nt	i
CCOc1ccc(/C=N/NC(=O)c2cccc3ccccc23)c(OCC)c1	i	i	i	i	i	i
Cc1cccc(C(=O)OC(C)CN2CCOCC2)c1 (stereo not given)	28	i	9.3µM	nt	i	i
Oc1ccc(-c2nccc(-c3ccc(Br)cc3)n2)cc1	17.2	40.3	i	i	i	i
Cc1ccccc1OCC(=O)N1N=C(c2cccnc2)CC1(O)C(F)(F)F (stereo not given)	i	i	i	i	?	i
SMILES	CHX counter	Shiga inhibitor	Pf growth 96h	NS1 function inh	Pf growth 48h	SARS PLP yeast
CNC(=O)c1ccc(NC(=O)C2CCN(S(=O)(=O)c3cccc(C(F)(F)F)c3)CC2)cc1	nt	nt	?	nt	13µM	i
O=C(c1ccco1)N1CCN(c2cc(C(F)(F)F)nc3ncnn23)CC1	i	i	13µM	i	i	i
COc1cc(C)ccc1OCCCOc1ccccc1Cl	51	93	?	i	i	i
N#Cc1cc(-c2ccccc2)oc1/N=C/c1ccccc1O	28.9	i	i	i	?	i
Cc1cccc(C(=O)Nc2ccc(C(=O)/C=C/c3ccncc3)cc2)c1	i	i	i	i	?	i
CS(=O)(=O)N(CC(=O)Nc1ccccc1C(=O)N1CCOCC1)c1cccc(F)c1	i	i	2.6µM	i	i	i
CCNC(=S)NNC(=O)c1cc(-c2cccc(C)c2)nc2ccccc12	21	i	?	i	i	i
COc1cc(C(C#N)N2CCC(c3ccccc3)=N2)ccc1O (stereo not given)	25	91	i	i	i	i
CC(C)(C)NC(=O)c1ccc2nccnc2c1	i	i	nt	i	i	i
CCN1C(=O)/C(=C\c2ccc(-c3cccc(C(=O)OC)c3)o2)SC1=Nc1ccc(C(=O)O)cc1	i	i	?	i	?	i
CC(=O)c1ccc(NC(=O)c2cn(-c3ccccc3)nc2-c2ccncc2)cc1	i	i	i	i	i	?
O=C(Nc1nc(-c2ccccn2)cs1)c1cc(S(=O)(=O)N2CCOCC2)ccc1F	nt	nt	10µM	nt	10µM	i
N#Cc1c(NC(=O)CCC(=O)O)ccc2ccccc12	nt	nt	nt	i	nt	nt
CCOC(=O)c1c(NC(=O)COC)sc2c1CCCC2	i	i	nt	i	i	i
O=C(Nc1ccc(NC(=O)c2cccs2)cc1)c1ccco1	31	i	i	i	nt	i
CN(/N=C/c1ccc([N+](=O)[O-])o1)c1ccccc1	33.3	i	i	nt	i	i
CCN(CCO)c1ccc(N=Nc2cc(C)[nH]n2)cc1	i	i	i	i	i	i
O=C(OCc1nc2ccccc2s1)c1ccco1	36.4	90.4	?	nt	i	i
COc1cccc2cc(-c3cn4cccc(C)c4n3)c(=O)oc12	nt	nt	nt	i	nt	nt
COc1ccc2cc(C(=O)C3CCCN(C(=O)C4=NN(C)C(=O)CC4)C3)ccc2c1 (stereo not given)	20	i	5.2µM	i	i	i
OC(CN1CCN(c2ccccn2)CC1)Cn1c2ccccc2c2ccccc21 (stereo not given)	i	i	1.9µM	i	?	i
COc1ccc(N2CCN(Cc3cc(=O)oc4ccc(C)cc34)CC2)cc1	i	i	?	i	nt	i
CN(C)S(=O)(=O)c1ccc(C(=O)NCc2nnc(SCC(=O)N3CCCC3)o2)cc1	i	i	i	i	i	i
COc1cc(/C=N/OCC(=O)NC23CC4CC(CC(C4)C2)C3)ccc1OCc1ccccc1	36	101	9.3µM	i	?	i
Cc1ccc(OCC(=O)NCc2cccs2)cc1	27	29	nt	i	i	i
CSCC[C@H](NC(=O)[C@H](CO)NC(=O)[C@H](Cc1ccc(O)cc1)NC(=O)[C@@H](N)CO)C(=O)N[C@@H](CCC(=O)O)C(=O)N[C@@H](Cc1cnc[nH]1)C(=O)N[C@@H](Cc1ccccc1)C(=O)N[C@@H](CCCNC(=N)N)C(=O)N[C@@H](Cc1c[nH]c2ccccc12)C(=O)NCC(=O)N[C@@H](CCCCN)C(=O)N1CCC[C@H]1C(=O)N[C@H](C(=O)NCC(=O)N[C@@H](CCCCN)C(=O)N[C@@H](CCCCN)C(=O)N[C@@H](CCCNC(=N)N)C(=O)N[C@@H](CCCNC(=N)N)C(=O)N1CCC[C@H]1C(=O)N[C@H](C(=O)N[C@@H](CCCCN)C(=O)N[C@H](C(=O)N[C@@H](Cc1ccc(O)cc1)C(=O)N1CCC[C@H]1C(=O)O)C(C)C)C(C)C)C(C)C	i	i	nt	nt	nt	nt
O=C(CCCOc1ccccc1)Nc1ccc(S(=O)(=O)Nc2ccccn2)cc1	i	i	i	i	?	i
COc1ccc(CN=C(Nc2ccccc2)SC2CC(=O)NC2=O)cc1 (stereo not given)	44	143	i	i	?	i
O=C(O)COc1cccc2c1CCC=C2CCO/N=C(\c1ccccc1)c1cccnc1	i	i	nt	nt	nt	nt
